Reference: PubChem BioAssay AID504462 (Sanford-Burnham Center for Chemical Genomics, 2011)
Out of some 340,000 compounds screened, about 1,700 (0.5%) were called active. The sample holds actives, similar compounds and a random draw of the others, so the mix is not that of the screen. Cut-off read from the data, not from the text of the source: active = inhibition above about 40%; inactive = the rest.

The compounds below were run against Cysteine protease ATG4B (Homo sapiens) (UniProt Q9Y4P1) (assay: ATG4B protease inhibitors, primary screen, biochemical, fluorescence, uHTS (AID 504462)). Conditions: ATG4B cleavage of LC3-PLA2, NBD-HPC fluorescence, 1 h; at 8.33 µM; hits give high values.
Sequence of Cysteine protease ATG4B (Homo sapiens) (Q9Y4P1 whole entry, looked up): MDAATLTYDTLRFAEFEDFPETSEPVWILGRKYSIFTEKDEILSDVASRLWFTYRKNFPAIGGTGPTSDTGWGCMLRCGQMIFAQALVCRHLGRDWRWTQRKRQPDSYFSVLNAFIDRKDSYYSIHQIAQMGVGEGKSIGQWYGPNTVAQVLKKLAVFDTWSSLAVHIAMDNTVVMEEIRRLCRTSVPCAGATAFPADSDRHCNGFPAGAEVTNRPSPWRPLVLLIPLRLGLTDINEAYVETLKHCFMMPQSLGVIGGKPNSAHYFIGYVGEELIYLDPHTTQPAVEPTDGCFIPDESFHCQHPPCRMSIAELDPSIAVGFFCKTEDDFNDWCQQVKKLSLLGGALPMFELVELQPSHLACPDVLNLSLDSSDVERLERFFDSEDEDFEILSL

SMILES	inhibition
Cc1cnc(C(=O)N2CCCC(N3CCN(c4ccccc4F)CC3)C2)cn1 (configuration not stated)	8.65% (inactive)
CCOC(=O)c1c(C)oc2ccc(OCC(=O)N(CC)CC)cc12	-8.98% (inactive)
COCC(C)n1c(SCC(=O)NC2CCCCC2C)nc2ccccc2c1=O (configuration not stated)	-0.82% (inactive)
CCCC1=Nc2cc(C(=O)NCc3ccco3)ccc2Sc2ccccc21	40.2% (active)
Fc1cccc(Cl)c1CSc1ccc(-c2ccco2)nn1	41.7% (active)
COCCCNC(=S)NC(=O)c1ccc([N+](=O)[O-])cc1	-7.22% (inactive)
CCn1c2c(c3ccc(OC)cc31)CCCC2=O	-3.83% (inactive)
O=C(c1ccc(S(=O)(=O)N2CCCC2)cc1)N1CCN(c2ccccc2F)CC1	0.98% (inactive)
COc1ccc(NC(=O)CSc2nnc(Cc3ccccc3)c(=O)n2N)cc1	-4.35% (inactive)
Cc1c(Cl)cccc1NC(=S)NCc1ccc2c(c1)OCO2	57.9% (active)
CCN1C[C@@H]2[C@@H]3C(=O)N(Cc4ccccc4)C(=O)[C@@H]3[C@](C)(C1=O)N2C(=O)c1ccc(C(C)(C)C)cc1	-18.2% (inactive)
Cc1nc([N+](=O)[O-])nn1C12CC3CC(CC(Br)(C3)C1)C2	2.28% (inactive)
COc1ccc2c(c1)C(c1cccs1)=NNC(c1cccnc1)=N2	0.69% (inactive)
Cc1ccc(S(=O)(=O)N(Cc2cccc([N+](=O)[O-])c2)C(=O)N2CCN(C)CC2)cc1	3.55% (inactive)
CCOc1ccccc1Nc1ccc(C(=O)O)cc1[N+](=O)[O-]	-16.2% (inactive)
CC(Oc1ccc(F)cc1)C(=O)Nc1cc(S(=O)(=O)N2CCOCC2)ccc1N1CCN(C)CC1 (configuration not stated)	-5.35% (inactive)
C/C(=N\NC(=O)CSc1nc2ccccc2c(=O)n1-c1ccccc1C)c1cccs1	8.49% (inactive)
CCC(=O)c1cc2c(cc1NC(=O)c1cccs1)OCCO2	-18.9% (inactive)
Cn1c2c(c(=O)n(C)c1=O)C(c1ccc(O)cc1)Nc1ccccc1O2 (configuration not stated)	-5.48% (inactive)
COc1ccc(NC(=O)CNc2cc(S(=O)(=O)N3CCOCC3)ccc2N2CCOCC2)c(OC)c1	-0.66% (inactive)
COc1ccc(CNC(=O)C2(CC3CC(c4ccccc4)=NO3)CCN(C(=O)c3cccc(O)c3)CC2)cc1 (configuration not stated)	-7.3% (inactive)
Cc1ccc(CNC(=O)c2cccnc2Cl)cc1	-10.1% (inactive)
O=C(NCc1ccccc1)[C@H]1C[C@@H]1[C@H](NP(=O)(c1ccccc1)c1ccccc1)c1ccccc1	55.2% (active)

SMILES	inhibition
O=C(COCc1cc(-c2ccc3c(c2)OCO3)on1)N1CCN(c2cccc(Cl)c2)CC1	5.35% (inactive)
Cc1nc2ccccc2c(C)c1C(=O)c1ccc(F)cc1	-2.83% (inactive)
Cc1ccccc1/C=C\c1nc(O)c([N+](=O)[O-])c(=O)[nH]1	4.7% (inactive)
CCCCN(C1CCS(=O)(=O)C1)S(=O)(=O)c1ccc(C(C)C)cc1 (configuration not stated)	6.86% (inactive)
O=C(COC(=O)c1cc2c(s1)CCCC2)NCc1ccccc1Cl	40.4% (active)
CCc1ccc(N2CC(C(=O)Nc3ccc(S(=O)(=O)Nc4nccs4)cc3)CC2=O)cc1 (configuration not stated)	-16.4% (inactive)
CCOC(=O)N1CCC(NC(=O)Cn2cc3c(n2)CCCCC3)CC1	-3.87% (inactive)
Cc1cccc(C=CC(=O)c2ccc(Cl)cc2)c1	-4.71% (inactive)
N#Cc1c(-c2ccc(F)cc2)nc(-c2ccccc2)[nH]c1=O	5.66% (inactive)
O=C(N/N=C\c1ccc(Br)cc1)c1ccc(Cn2cccn2)o1	-3.61% (inactive)
CCN(CC(=O)Nc1c(F)cccc1F)C(=O)c1ccc(-c2ccccc2)cc1	4.11% (inactive)
Cc1ccc(Oc2cc(NC(=O)CCCn3nc(C)c([N+](=O)[O-])c3C)cc([N+](=O)[O-])c2)cc1	62% (active)
CCOc1ccc(CC(=O)NCCS(=O)(=O)N2CCN(c3ccccc3)CC2)cc1	-6.99% (inactive)
Cc1cccc(NC(=S)NCCc2ccc(F)cc2)c1C	20.9% (inactive)
S=C(NCCc1ccccc1)NCc1ccccc1Cl	48.6% (active)
COc1ccc(/C=N/NC(=O)C2CC2)c(OC)c1OC	-2.43% (inactive)
COc1ccc(/C=C2\SC(=O)N(CCC(=O)NCCCn3ccnc3)C2=O)cc1	3.21% (inactive)
O=C(CN(C(=O)c1csnn1)c1ccc(Br)cc1)NC1CCCC1	-4.03% (inactive)
C#CCOCCOCCOCCNc1nc(N2CCN(C(=O)[C@H](CCCN=C(N)N)n3cc(C(N)[C@@H](C)CC)nn3)CC2)nc(N2CCN(C(=O)[C@H](CO)n3cc([C@@H](N)C(C)C)nn3)CC2)n1 (some centres not stated)	-2.36% (inactive)
CC(C)c1nc(SCC(=O)Nc2cccc(C(=O)O)c2)c2c3c(sc2n1)CCCC3	68.4% (active)
Cc1c(/C=N\NC(=O)c2cc3ccccc3o2)c2ccccc2n1C	-15.2% (inactive)
Cc1ccc(-c2ccc(=O)n(Cc3ccc(F)cc3Cl)n2)cc1	17.9% (inactive)
O=C1CSC(=S)N1c1ccc(Cl)c(Cl)c1	4.82% (inactive)

SMILES	inhibition
COc1ccc(-n2cnnc2SCC(=O)Nc2cccc([N+](=O)[O-])c2)cc1	-7.34% (inactive)
COc1ccc(S(=O)(=O)/N=C2\C=C(NS(=O)(=O)c3ccccc3)C(=O)c3ccccc32)cc1	-24.5% (inactive)
Cc1nn(Cc2ccccc2Cl)c(C)c1NC(=O)Cn1nc([N+](=O)[O-])c(Cl)c1C	-0.32% (inactive)
Cc1ccc(C)c(NC(=O)C(c2ccccc2)N2CCN(CC(=O)NC3CC3)CC2)c1 (configuration not stated)	8.15% (inactive)
O=C1CSC(=S)N1/N=C/c1ccc(O)c([N+](=O)[O-])c1	74.7% (active)
N#CCN(C(=O)COC(=O)C1CC2CCCC(C1)C2=O)c1ccccc1 (configuration not stated)	1.42% (inactive)
CCOC(=O)c1c(-c2ccccc2)oc2cc(Br)c(O)c(C=O)c12	49.9% (active)
O=C(NCc1cccc(CNC(=O)Nc2cccc(O)c2)c1)Nc1cccc(O)c1	27.4% (inactive)
CC1CCN(C(=O)c2ccc(CSc3ccc(Cl)cc3)cc2)CC1	44% (active)
O=C(CCc1ccccc1)Nc1ccc(NC(=O)C2CC2)nc1	-15.9% (inactive)
COc1ccc(CNC(=O)CCCn2nc(C)c([N+](=O)[O-])c2C)cc1	4.24% (inactive)
CC(C)(C)c1ccc(Oc2ccc(N)cc2)cc1	7.75% (inactive)
Cn1cccc1/C=C1\SC(=S)N(NC(=O)c2ccc(Cl)cc2)C1=O	11.7% (inactive)
O=C(COc1cc(Cl)c(Cl)cc1Cl)NC(=O)NC1CCCC1	-1.73% (inactive)
CC(=O)Nc1ccc(NC(=O)CSc2nnnn2-c2ccccc2F)cc1	2.29% (inactive)
CCOc1ccc(-n2c(SC(C)C(=O)OC)nc3c(c2=O)SCC3)cc1 (configuration not stated)	46.2% (active)
COc1ccc(CNC(=O)C2CCN(S(=O)(=O)c3ccc(SC)cc3)CC2)cc1	-7.7% (inactive)
CCOc1cccc(/C=N/N2C(=O)CSC2=S)c1O	-2.71% (inactive)
Cc1cc(NC(=O)CSc2nc(C(C)C)nc3sc4c(c23)CCC(C)C4)no1 (configuration not stated)	-8.31% (inactive)
CC1Cc2ccccc2N1C1=CC(=O)CC(C)(C)C1 (configuration not stated)	-2.3% (inactive)
Cn1cc(Cl)c(C(=O)NNC(=S)Nc2cccc(Cl)c2)n1	-0.09% (inactive)
Cn1c(=O)c2c(SCC(=O)N3CCOCC3)nc(C3CC3)nc2n(C)c1=O	-4.88% (inactive)
COc1ccc(C(=O)CC(=O)c2ccc(C)cc2)c(O)c1	1.97% (inactive)

SMILES	inhibition
CCOC(=O)c1[nH]c2ccccc2c1N=C(C)N(CC)CC	-9.79% (inactive)
COc1ccc(C)cc1N(C)C(=O)c1coc(=O)c2ccccc12	-10% (inactive)
COc1cccc(N2C(=O)CN(Cc3ccccc3)C2=S)c1	25.8% (inactive)
C=C(C)CSc1nc(N)c2c3c(sc2n1)CCC3	17.7% (inactive)
Cc1ccc(S(=O)(=O)N(CC(=O)Nc2cccc([N+](=O)[O-])c2)Cc2ccc(Cl)cc2)cc1	75.6% (active)
COc1cnc(-c2ccccn2)nc1Oc1ccc(C(C)(C)C)cc1	59.3% (active)
COc1ccc(NC(=O)COc2ccc(C(=O)c3ccc(F)cc3)cc2)cc1S(N)(=O)=O	97.7% (active)
O=C(O)c1ccccc1/C=N/Nc1ccc(S(=O)(=O)Nc2ccc(Cl)cc2)cc1[N+](=O)[O-]	1.28% (inactive)
NS(=O)(=O)c1cc(Cl)c(Cl)c(S(N)(=O)=O)c1	7.96% (inactive)
O=C(O)CCn1cc(/C=C/C(=O)c2ccc(Cl)cc2)c(-c2cccc(Br)c2)n1	53.3% (active)
O=C(COC(=O)c1cccs1)NCc1cccs1	-10.9% (inactive)
CCCN1C2CCCC1CC(NC(=O)c1cccc(OC)c1)C2 (configuration not stated)	-4.61% (inactive)
CCCc1[nH]nc2c1C(c1ccc(OC(=O)c3ccco3)cc1)C(C#N)=C(N)O2 (configuration not stated)	69.2% (active)
O=C(COc1ccc(Br)cc1F)NCC1(N2CCCCC2)CCCCC1	1.03% (inactive)
Cc1nn(CC(=O)Nc2ccc(N(C)C)cc2)c(C)c1[N+](=O)[O-]	-1.82% (inactive)
CCOC(=O)c1ccc(NNC(C)=O)c([N+](=O)[O-])c1	-7.65% (inactive)
CC(=O)c1c(C)[nH]c(C(=O)NCCCN2CCCC2)c1C	-3.1% (inactive)
Cc1nc(SCC(=O)N2CCc3ccccc3C2)c2c(C)c(C)sc2n1	71.6% (active)
Cc1ccc(CCC(=O)Nc2ncc(Cc3cc(Cl)ccc3Cl)s2)o1	0.02% (inactive)
COc1ccc(C(=O)NC(C)Cn2nc(C)cc2C)cc1OC1CCN(C(C)=O)CC1 (configuration not stated)	3.85% (inactive)
Cc1ccc(C)c2c1cc(C)c1nnc(SCC(=O)Nc3cccc(C(=O)O)c3)n12	-4.22% (inactive)
CCOC(=O)c1cnn(Cc2ccccc2Cl)c1N	-5.17% (inactive)
CC(C)CC(=O)NC(=S)Nc1ccc(F)cc1F	0.36% (inactive)
